Calls of active or inactive are those of the source.

Test [1] can be described thus: small molecules captured by biotinylated probe aFSTL3 – biochemical, small-molecule microarray, fluorescence 635/667, stem cell growth factor project, primary screen (AID 1064).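 Note: measures binding of the biotinylated anti-FSTL3 antibody to printed compounds.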 The conditions noted are these: higher = more signal.
The nature of test [2]: binders from COS7 lysate, DM2A8 probe, primary screen, torsin A project, cell lysate, small-molecule microarray, fluorescence 635/667 (AID 1065). The conditions noted are these: higher = more signal, COS7 lysate expressing mutant human TOR1A.
The nature of test [3]: small molecules captured by biotinylated probe aFGF2 – biochemical, small-molecule microarray, fluorescence 635/667, stem cell growth factor project, primary screen (AID 1067).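 Note: measures binding of biotinylated aFGF2 protein to printed compounds on slides; z-score merges feature fluorescence and signal-to-noise across triplicate slides.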 The conditions noted are these: higher = more signal.
Test [4] in a line: small molecules captured by biotinylated probe aFGF10 – biochemical, small-molecule microarray, fluorescence 635/667, stem cell growth factor project, primary screen (AID 1071).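 Note: score merges 667 nm spot intensity and signal to noise from triplicate slides.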 To be noted: higher = more signal.
Test [5] concerns the target Neurogenic locus notch homolog protein 2 (Homo sapiens) (UniProt Q04721). Kind of test: small molecules binding Notch2 protein – biochemical, small-molecule microarray, 635 nm fluorescence, stem cell growth factors, primary screen (AID 1073). The conditions noted are these: higher = more signal.
For test [6], the target named is Pro-neuregulin-1, membrane-bound isoform (Homo sapiens) (UniProt Q02297). Put plainly: small molecules binding neuregulin-1 protein – biochemical, small-molecule microarray, fluorescence 635/667, psychiatric disease protein project, primary screen (AID 1075).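 Note: score combines 667 nm spot fluorescence with signal to noise.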 To be noted: NRG1 binding, 635 nm fluorescence, higher = more signal.
The test system of test [7] is Neuregulin-1 EGF-like domain. Kind of test: small molecules binding NRG1 EGF domain – biochemical, small-molecule microarray, 635 nm fluorescence, primary screen (AID 1081).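 Note: binding of the protein to compounds printed on small-molecule microarray slides.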 The conditions noted are these: higher = more signal.
Test [8] is described as follows: FRG1 expression reporter modulators in myotubes – cell-based, C2C12 myotubes, firefly/Renilla luciferase, luminescence, FRG1 inhibition for FSHD, primary screen (AID 1084). To be noted: FRG1 promoter luciferase, higher = more signal, called active from +8 up or from −8 down.
Test [9] can be described thus: small molecules captured by biotinylated probe aFST – biochemical, small-molecule microarray, fluorescence 635/667, stem cell growth factor project, primary screen (AID 1086).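 Note: score merges 667 nm fluorescence with signal-to-noise of each printed compound spot.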 The conditions noted are these: higher = more signal.
Test [10] in a line: binders of probe aHhip on microarray, primary screen, stem cell growth factor project, biochemical, small-molecule microarray, fluorescence 635/667 (AID 1087).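 Note: score merges spot fluorescence at 667nm with spot signal to noise ratio.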 To be noted: higher = more signal.
Test [11] relates to PRMT1 (protein arginine N-methyltransferase 1). Kind of test: small molecules binding arginine methyltransferase PRMT1 – biochemical, small-molecule microarray, 635 nm fluorescence, primary screen (AID 1088).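 Note: binding of Prmt1 protein to compounds spotted on small-molecule microarray slides.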 To be noted: higher = more signal.
Test [12] can be described thus: growth effects on S. cerevisiae YJM789 – YJM789 clinical isolate, OD600, 24 h, basal, primary screen (AID 1089).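 Note: growth of clinical yeast isolate S. cerevisiae YJM 789 seeded 1000 cells per well; test concentration not given here.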 To be noted: higher = more signal, called active from +8 up or from −8 down.
Test [13] in a line: S. pombe growth modifiers, basal conditions – strain 972, OD600, 24 h, no modulator, primary screen (AID 1090).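 Note: basal condition with compound alone and no growth modifier present; test concentration not given here.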 The conditions noted are these: S. pombe 972 growth, higher = more signal, called active from +8 up or from −8 down.
Test [14] in a line: budding yeast growth modifiers under rapamycin – strain BY4716, OD600, 96 h, primary screen (AID 1091). Note: test concentration not given here. The conditions noted are these: S. cerevisiae BY4716 + rapamycin, higher = more signal, called active from +8 up or from −8 down.
For test [15], the target named is Torsin-1A-interacting protein 2 (Homo sapiens) (UniProt Q8NFQ8). Kind of test: small molecules binding lysate-expressed LULL1 – cell lysate, human LULL1 lysate, 635/667 nm fluorescence, primary screen (AID 1092).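 Note: probe is lysate of COS7 cells overexpressing human LULL1; score merges per-feature 667 nm fluorescence with signal-to-noise.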 To be noted: small-molecule microarray, hLULL1 lysate binding, 635 nm fluorescence; higher = more signal.
Test [16] is described as follows: optical density change of DRC41 E. coli – strain DRC41, OD650, 24 h, E. coli filamentation project, primary screen (AID 1093).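 Note: MC1000 strain lacking acrAB efflux and sulA so SOS filamentation is blocked; test concentration not given here.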 The conditions noted are these: E. coli DRC41 growth, higher = more signal, called active from +8 up or from −8 down.
Test [17] can be described thus: probe aLefty2 binding to arrayed compounds – biochemical, biotinylated probe, 635/667 nm fluorescence, primary screen (AID 1094).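 Note: score merges spot fluorescence near 667 nm with spot signal-to-noise ratio.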 To be noted: small-molecule microarray, higher = more signal.
Test [18] deals with Noggin (protein binding on small-molecule microarray). Kind of test: small molecules binding Noggin protein – biochemical, 635/667 nm fluorescence, primary screen (AID 1095).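 Note: score merges 667 nm feature fluorescence with signal to noise over triplicate slides.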 To be noted: 635 nm fluorescence, higher = more signal.
The target of test [19] is Neurogenic locus notch homolog protein 3 (Homo sapiens) (UniProt Q9UM47). Put plainly: small molecules binding NOTCH3 protein – biochemical, 635/667 nm fluorescence, primary screen (AID 1096). The conditions noted are these: small-molecule microarray, 635 nm fluorescence, higher = more signal.
Test [20] in a line: probe aEGFR binding to arrayed compounds – biochemical, biotinylated probe, 635/667 nm fluorescence, primary screen (AID 1097).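 Note: probe is a biotinylated anti-EGFR antibody binding compounds printed on slides; score combines fluorescence near 667 nm and signal to noise of each spot.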 The conditions noted are these: small-molecule microarray, higher = more signal.

Torsin-1A-interacting protein 2 (Homo sapiens), sequence (Q8NFQ8 whole entry, looked up): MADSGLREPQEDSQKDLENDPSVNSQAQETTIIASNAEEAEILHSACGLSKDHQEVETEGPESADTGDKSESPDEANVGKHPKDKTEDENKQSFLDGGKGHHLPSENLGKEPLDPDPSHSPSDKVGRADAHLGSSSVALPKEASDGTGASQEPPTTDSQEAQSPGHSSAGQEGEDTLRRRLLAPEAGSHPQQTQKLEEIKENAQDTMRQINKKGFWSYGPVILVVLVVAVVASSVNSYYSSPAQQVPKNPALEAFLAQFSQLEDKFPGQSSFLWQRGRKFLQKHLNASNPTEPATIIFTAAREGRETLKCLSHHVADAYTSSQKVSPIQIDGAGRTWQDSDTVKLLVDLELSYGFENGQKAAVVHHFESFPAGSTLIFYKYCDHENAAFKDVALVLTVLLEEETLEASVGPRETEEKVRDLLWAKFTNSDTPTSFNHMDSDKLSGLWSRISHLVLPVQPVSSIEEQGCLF
Neurogenic locus notch homolog protein 3 (Homo sapiens), sequence (Q9UM47 whole entry, looked up): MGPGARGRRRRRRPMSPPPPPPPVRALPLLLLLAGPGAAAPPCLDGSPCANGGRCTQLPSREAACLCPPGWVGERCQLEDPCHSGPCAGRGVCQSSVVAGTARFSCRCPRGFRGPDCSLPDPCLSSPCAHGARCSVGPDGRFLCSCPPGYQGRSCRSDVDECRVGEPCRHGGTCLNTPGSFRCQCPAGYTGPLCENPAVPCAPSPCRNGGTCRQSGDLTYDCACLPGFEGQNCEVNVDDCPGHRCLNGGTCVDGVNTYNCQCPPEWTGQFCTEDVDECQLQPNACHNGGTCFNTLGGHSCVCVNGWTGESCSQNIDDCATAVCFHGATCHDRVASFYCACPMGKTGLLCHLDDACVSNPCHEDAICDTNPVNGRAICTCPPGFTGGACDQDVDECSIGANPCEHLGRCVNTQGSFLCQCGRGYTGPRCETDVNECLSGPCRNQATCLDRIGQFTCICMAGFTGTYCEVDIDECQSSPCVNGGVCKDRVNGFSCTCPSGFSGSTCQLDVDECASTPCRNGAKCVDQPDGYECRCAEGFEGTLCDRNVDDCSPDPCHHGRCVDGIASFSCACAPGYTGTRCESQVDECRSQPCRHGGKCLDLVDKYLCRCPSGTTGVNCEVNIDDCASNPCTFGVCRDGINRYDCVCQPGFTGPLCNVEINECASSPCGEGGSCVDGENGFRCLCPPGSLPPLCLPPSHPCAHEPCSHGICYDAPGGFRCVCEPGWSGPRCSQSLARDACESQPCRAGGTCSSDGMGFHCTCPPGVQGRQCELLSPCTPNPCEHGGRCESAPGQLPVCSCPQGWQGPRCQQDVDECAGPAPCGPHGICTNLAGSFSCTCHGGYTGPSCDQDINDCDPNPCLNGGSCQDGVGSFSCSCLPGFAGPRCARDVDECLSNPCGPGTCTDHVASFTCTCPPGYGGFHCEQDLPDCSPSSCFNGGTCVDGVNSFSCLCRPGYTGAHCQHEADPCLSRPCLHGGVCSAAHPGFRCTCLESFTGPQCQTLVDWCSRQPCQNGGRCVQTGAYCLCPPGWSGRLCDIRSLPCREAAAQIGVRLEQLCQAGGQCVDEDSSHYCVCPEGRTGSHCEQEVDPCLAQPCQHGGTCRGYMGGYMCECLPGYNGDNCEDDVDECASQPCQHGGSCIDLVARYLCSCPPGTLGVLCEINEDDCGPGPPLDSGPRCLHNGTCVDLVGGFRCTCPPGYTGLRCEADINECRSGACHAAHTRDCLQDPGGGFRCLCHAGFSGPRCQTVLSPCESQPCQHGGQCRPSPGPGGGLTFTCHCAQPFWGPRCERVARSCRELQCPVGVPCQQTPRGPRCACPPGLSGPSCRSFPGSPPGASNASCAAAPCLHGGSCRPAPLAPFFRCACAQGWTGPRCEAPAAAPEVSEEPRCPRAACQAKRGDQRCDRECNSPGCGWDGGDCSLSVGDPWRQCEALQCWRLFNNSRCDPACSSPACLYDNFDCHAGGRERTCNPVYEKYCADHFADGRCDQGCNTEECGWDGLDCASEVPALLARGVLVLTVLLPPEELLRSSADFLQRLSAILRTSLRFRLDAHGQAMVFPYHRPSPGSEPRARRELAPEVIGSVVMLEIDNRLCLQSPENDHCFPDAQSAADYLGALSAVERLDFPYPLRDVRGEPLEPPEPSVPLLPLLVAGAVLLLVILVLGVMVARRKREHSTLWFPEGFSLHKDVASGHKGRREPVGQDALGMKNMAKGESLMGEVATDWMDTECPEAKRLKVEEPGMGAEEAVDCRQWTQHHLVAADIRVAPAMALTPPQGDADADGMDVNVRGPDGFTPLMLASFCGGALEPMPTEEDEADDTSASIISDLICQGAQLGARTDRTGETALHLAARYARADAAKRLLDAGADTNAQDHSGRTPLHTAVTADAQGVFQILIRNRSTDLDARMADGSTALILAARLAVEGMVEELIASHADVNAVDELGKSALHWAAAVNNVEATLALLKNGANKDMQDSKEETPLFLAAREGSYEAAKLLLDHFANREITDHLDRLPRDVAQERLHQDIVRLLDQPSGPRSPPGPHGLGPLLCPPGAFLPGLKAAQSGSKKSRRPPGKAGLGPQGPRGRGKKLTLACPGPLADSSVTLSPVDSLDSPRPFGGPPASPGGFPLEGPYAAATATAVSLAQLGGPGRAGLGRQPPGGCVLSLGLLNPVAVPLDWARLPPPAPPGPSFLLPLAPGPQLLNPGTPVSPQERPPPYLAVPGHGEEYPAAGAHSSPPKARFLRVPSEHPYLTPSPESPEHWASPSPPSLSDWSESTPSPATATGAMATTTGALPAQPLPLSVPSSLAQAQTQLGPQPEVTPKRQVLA
Pro-neuregulin-1, membrane-bound isoform (Homo sapiens), sequence (Q02297 whole entry, looked up, the tested form may be a part, canonical isoform): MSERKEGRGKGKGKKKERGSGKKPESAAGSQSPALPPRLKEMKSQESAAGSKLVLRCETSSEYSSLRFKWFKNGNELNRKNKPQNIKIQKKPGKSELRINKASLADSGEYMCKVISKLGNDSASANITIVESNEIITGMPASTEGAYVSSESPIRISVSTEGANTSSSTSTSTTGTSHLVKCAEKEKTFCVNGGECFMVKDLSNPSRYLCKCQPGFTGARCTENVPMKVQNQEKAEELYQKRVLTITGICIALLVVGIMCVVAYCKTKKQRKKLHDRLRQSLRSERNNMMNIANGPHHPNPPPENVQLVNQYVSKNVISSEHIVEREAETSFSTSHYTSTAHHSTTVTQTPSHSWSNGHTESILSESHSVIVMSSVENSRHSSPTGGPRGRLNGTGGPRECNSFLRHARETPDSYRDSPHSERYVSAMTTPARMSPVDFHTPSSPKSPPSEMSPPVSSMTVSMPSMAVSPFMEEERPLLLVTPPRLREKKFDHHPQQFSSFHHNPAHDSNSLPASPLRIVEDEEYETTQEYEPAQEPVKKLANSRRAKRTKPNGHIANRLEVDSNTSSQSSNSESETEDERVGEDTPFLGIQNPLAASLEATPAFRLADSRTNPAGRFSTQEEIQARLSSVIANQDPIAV

In the case of `C=C(CCCC)C(=O)CC[C@H](OC(=O)c1ccccc1-c1ccccc1C(=O)O)c1ccccc1OCCO`, the composite z-score in test [1] is -0.0134; in test [2] it was 0.814; in test [3], -0.149; in test [4], 0.76; in test [5], -0.331; in [6] it was 1.06. In addition, the composite z-score is 1.07 in test [7]; -0.214 in [9]; -0.249 in test [10]; 0.774 in test [11]; 0.189 in test [15]; -0.183 in test [17]. The composite z-score was 0.512 in test [18], -0.025 in [19] and -0.162 in test [20]. Moreover, the z-score in [8] is -1.42 (inactive); in test [12], 0.604 (inactive); in test [13] it was -0.659 (inactive); in test [14], -0.918 (inactive); in test [16], 1.07 (inactive).
For the compound `O=C(N1CCOCC1)[C@@]1(CCS(=O)(=O)c2ccccc2)N=C(c2ccc(OCCCO)cc2)O[C@H]1c1ccccc1`, the composite z-score is 0.448 in [1]; 1.06 in test [2]; 0.0671 in test [3]; 0.515 in test [4]; 1.45 in [5]; 2.31 in test [6]. Also, the composite z-score in [7] is 1.37; in [9], 1.37; in test [10], -0.191; in [11], 1.44; in [15] it was 3.56; in test [17], 0.352. Besides, the composite z-score in test [18] stood at 0.136; in test [19] it was 1.15; in test [20], 0.156. The z-score in [8] is 0.419 (inactive); in test [12], 0.487 (inactive); in test [13], 0.395 (inactive); in [14] it was -0.0156 (inactive); in test [16] it was 0.746 (inactive).
`COc1cc(NN2C(C(O)C3CCCCC3)C=CC3C(=O)N(C)C(=O)C32)cc(OC)c1OC` (stereo not given): the composite z-score in test [1] turned out to be 0.322; in test [2], 0.054; in [3], 0.162; in test [4] it was 0.306; in test [5], 1.59; in test [6], 1.65. For the same compound, the composite z-score in test [7] was 1.21; in test [9], 0.479; in test [10], 0.0877; in test [11] it was 1.48; in test [15], 3.46; in test [17] it was 0.855. In addition, the composite z-score is -0.0279 in test [18], 1.09 in test [19] and 0.186 in test [20]. Further, the z-score is 0.391 (inactive) in [8]; 0.137 (inactive) in [12]; 0.169 (inactive) in [13]; 0.0624 (inactive) in test [14]; -0.853 (inactive) in test [16].
On to `CCOC(=O)C=Cc1ccccc1O`, for which the composite z-score in test [1] was -0.13; in [2], 0.0396; in test [3] it was -0.0156; in test [4], 0.205; in [5], 0.578; in [6] it was -0.0345. The composite z-score in [7] is 0.614; in test [9], 0.245; in test [10], -0.0003; in test [11], 0.697; in [15] it was 1.44; in [17], -0.0432. Further, the composite z-score in [18] was -0.0491; in [19], 0.947; in test [20], 0.0594. The z-score in [8] was 0.911 (inactive); in test [12] it was -23.9 (active); in test [13], -9.67 (active); in [14], -1.89 (inactive); in test [16] it was 0.354 (inactive).
In the case of `COC(=O)[C@@]1(Cc2ccc(F)cc2)[C@H]2c3cc(C(=O)N(C)C)n(Cc4ccc(O)c(OC)c4)c3C[C@H]2CN1C(=O)c1ccccc1`, the composite z-score in test [1] came to 0.129; in [2], 0.196; in test [3] it was 0.0398; in test [4], 0.531; in [5], 1.35; in test [6], 1.26. The composite z-score in [7] stood at 0.786; in test [9], 0.675; in test [10], 1.17; in test [11] it was 0.423; in [15], 2.2; in test [17], 0.0043. The figures for the composite z-score in test [18], in [19] and in test [20] were 0.718, 1.13 and 0.0977, respectively. The z-score is 2.98 (inactive) in test [8]; 0.0973 (inactive) in [12]; -1.2 (inactive) in test [13]; 0.485 (inactive) in [14]; 1.02 (inactive) in [16].

The record behind these values is PubChem BioAssay.
